This excerpt belongs to a sample that is enriched for hits.
mHTT-CaM PPI inh – mHTT-calmodulin interaction abrogation; AID 1671202; P42858; AlphaScreen His-mHTT/GST-CaM binding, luminescence; actives 3.6% (n = 190,000); inhibition, % at 15 µM;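 also: 0% = both proteins with DMSO and 100% = one protein alone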
Target sequence (P42858 whole entry, looked up, stated change not applied): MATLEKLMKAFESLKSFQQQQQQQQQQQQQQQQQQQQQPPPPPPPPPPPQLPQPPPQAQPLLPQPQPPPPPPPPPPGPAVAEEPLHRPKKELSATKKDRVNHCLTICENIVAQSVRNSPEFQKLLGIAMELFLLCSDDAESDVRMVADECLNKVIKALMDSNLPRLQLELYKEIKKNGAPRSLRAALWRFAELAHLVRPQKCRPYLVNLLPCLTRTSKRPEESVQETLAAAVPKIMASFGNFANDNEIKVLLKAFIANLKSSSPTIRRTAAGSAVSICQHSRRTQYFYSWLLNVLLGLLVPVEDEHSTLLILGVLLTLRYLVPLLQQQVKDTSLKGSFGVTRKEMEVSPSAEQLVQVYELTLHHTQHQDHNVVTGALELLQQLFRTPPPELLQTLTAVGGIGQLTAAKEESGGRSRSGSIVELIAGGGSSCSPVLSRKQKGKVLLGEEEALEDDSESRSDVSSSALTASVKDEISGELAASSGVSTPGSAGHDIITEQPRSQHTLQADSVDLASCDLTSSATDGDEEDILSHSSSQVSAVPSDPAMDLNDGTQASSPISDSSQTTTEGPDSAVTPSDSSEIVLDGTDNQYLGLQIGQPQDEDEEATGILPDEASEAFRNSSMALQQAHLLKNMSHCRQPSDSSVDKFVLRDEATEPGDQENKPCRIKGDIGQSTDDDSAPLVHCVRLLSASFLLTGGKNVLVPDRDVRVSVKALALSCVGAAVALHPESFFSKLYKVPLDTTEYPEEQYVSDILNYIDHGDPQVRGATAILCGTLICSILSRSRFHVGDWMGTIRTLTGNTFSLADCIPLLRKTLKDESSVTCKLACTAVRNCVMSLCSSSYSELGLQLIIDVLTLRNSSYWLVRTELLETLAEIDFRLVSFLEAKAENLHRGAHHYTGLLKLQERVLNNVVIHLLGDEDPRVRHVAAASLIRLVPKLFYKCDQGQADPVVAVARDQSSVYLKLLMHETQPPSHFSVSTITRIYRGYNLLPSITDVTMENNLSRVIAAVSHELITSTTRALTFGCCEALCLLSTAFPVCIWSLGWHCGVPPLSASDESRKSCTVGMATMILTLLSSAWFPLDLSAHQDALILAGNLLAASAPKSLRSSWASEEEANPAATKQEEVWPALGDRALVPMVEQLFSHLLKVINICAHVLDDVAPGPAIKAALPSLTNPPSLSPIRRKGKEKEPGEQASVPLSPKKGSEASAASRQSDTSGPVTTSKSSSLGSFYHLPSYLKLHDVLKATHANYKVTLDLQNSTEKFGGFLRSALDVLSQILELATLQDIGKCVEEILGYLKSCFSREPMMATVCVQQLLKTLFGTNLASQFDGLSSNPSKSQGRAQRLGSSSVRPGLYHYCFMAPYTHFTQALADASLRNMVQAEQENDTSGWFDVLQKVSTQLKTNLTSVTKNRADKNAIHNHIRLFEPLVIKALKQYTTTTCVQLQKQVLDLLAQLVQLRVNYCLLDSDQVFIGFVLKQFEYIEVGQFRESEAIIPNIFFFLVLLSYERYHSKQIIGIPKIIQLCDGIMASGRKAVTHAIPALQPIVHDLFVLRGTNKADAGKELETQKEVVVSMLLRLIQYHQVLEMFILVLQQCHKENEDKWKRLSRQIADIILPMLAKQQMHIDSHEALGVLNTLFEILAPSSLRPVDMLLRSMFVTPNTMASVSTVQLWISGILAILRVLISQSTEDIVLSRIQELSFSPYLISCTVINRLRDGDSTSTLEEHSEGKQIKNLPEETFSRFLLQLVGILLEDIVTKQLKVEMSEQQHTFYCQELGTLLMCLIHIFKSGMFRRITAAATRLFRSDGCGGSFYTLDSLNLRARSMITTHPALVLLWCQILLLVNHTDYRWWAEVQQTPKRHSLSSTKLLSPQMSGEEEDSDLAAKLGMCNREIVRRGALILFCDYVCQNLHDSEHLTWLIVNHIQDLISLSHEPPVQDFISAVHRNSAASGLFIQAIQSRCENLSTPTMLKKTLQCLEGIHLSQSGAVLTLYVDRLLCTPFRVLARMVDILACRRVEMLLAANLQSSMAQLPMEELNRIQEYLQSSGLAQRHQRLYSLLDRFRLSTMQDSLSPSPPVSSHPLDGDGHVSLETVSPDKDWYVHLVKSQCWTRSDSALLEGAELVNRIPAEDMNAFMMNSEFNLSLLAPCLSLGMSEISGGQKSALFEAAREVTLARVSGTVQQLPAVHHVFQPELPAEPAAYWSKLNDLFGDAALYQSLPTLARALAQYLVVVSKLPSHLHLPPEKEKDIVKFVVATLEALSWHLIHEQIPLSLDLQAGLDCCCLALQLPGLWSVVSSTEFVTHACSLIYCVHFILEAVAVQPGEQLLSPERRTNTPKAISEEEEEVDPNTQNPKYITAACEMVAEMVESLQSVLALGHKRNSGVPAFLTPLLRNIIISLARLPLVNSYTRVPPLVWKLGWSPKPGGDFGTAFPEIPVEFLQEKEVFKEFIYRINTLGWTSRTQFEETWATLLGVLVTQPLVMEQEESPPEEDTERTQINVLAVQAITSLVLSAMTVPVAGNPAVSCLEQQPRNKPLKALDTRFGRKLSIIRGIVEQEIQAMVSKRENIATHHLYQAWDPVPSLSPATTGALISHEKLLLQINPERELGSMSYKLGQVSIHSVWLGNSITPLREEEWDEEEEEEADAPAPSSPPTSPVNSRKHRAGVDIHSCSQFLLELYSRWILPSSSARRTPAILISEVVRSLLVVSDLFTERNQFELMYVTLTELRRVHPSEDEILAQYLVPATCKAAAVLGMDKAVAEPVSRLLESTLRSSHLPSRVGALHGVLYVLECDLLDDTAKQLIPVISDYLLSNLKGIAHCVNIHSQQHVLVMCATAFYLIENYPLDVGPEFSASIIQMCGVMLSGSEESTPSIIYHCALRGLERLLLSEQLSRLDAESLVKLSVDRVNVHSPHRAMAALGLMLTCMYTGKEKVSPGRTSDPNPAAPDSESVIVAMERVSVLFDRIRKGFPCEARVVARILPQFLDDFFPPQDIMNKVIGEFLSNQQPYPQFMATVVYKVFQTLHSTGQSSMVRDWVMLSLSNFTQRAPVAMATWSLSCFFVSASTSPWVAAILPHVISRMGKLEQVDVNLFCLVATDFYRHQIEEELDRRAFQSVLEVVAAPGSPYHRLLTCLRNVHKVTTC
Pf apPOL inh – Pf-apPOL DNA polymerase inhibition. Recombinant Pf-apPOL, molecular beacon fluorescence, 1.5 h. inhibition, % at 10 µM. actives 0.25% (n = 210,000). AID 1794808
* = called active by the depositor; x = no result shown; ! = a repeat was not active. Rule as the data show it: active = inhibition above about 50%; inactive = the rest.

SMILES | mHTT-CaM PPI inh | Pf apPOL inh
CN(C)c1ccc(-c2nc(-c3ccc(=O)n(C)c3)no2)cc1 | 9 | 5
CCOc1ccccc1NC(=O)COc1ccc(C(C)C)cc1 | -78 | -3
CNC(=O)COc1ccc(Nc2nnc(-c3ccc(C)cc3)c3ccccc23)cc1 | 67*! | 0
CCC1=NN(C(=O)c2ccc([N+](=O)[O-])cc2)C(O)(c2ccccc2)C1 (stereo unspecified) | 48 | -3
CN1CCN(C(=O)C(C(=O)N2CCN(C)CC2)C23CC4CC(CC(C4)C2)C3)CC1 | -7 | -11
COc1ccc(-c2csc(=Nc3ccccc3)n2CCO)cc1F | 53* | -3
CN(C)C1CCCN(Cc2ccccc2Cl)C1=O (stereo unspecified) | -4 | 3
O=C(Nc1nc2c(s1)CCCC2)c1ccc(-n2cccn2)nn1 | 3 | 0
CC(C)(C)c1cc(CN2CCC(O)CC2)cc(C(C)(C)C)c1O | -4 | 14
CCOc1ccc(N2COc3ccc(Br)cc3C2)cc1 | 84* | -1
CC(C)(C)N(C(=O)c1ccc([N+](=O)[O-])o1)C(=O)N1CCCCC1 | 9 | -8
CCc1nc(C2CCN(C(=O)C3(c4ccccc4)CC3)CC2)n[nH]1 | 24 | 2
COc1ccc(OC)c(C=C2Oc3cc(OCC=C(C)C)ccc3C2=O)c1 | -11 | -4
CC(C)COc1ccc2c(c1)c1c3n2CCNC3CCC1 (stereo unspecified) | 48 | x
COCCCNC(=O)C1CCN(c2cnn(Cc3ccccc3)c(=O)c2)CC1 | -2 | -1
O=c1cc(-c2ccc([N+](=O)[O-])cc2)nc2c(-c3ccc(Cl)cc3)c[nH]n12 | 54* | 4
CCOc1cccc2cc(-c3csc(NC(=O)c4ccc([N+](=O)[O-])o4)n3)oc12 | -6 | -4
COc1ccc(CCNC(=O)CC23CC4CC(C2)CC(c2ccccc2)(C4)C3)cc1OC | 20 | -4
O=c1[nH]c2c(s1)C1c3ccccc3OC3CCCC(S2)C31 (stereo unspecified) | 52* | -52
N#Cc1ccc(N=Cc2cc(I)cc(I)c2O)cc1 | 53* | 0
Cc1ccc(C(=O)N2CCC(n3c(-c4ccoc4)nc4cccnc43)C2)cc1F (stereo unspecified) | 21 | 2
Cc1ccc(Cn2nc(C)c(NC(=O)c3noc4c3CCCCC4)c2C)cc1 | 15 | -1
O=C(O)c1cccc(Nc2nc(-c3ccccn3)cs2)c1 | 96* | -4
CCN1CCN(C(=O)c2oc3ccc(S(=O)(=O)N4CCCCC4)cc3c2C)CC1 | -2 | -1
COc1ccc(N2C=C(C#N)S(=O)(=O)c3ccccc32)c(C)c1 | -5 | 0
SMILES | mHTT-CaM PPI inh | Pf apPOL inh
O=C(CN1C(=O)SC(=Cc2ccccc2)C1=O)NCCN1C(=O)CSC1=O | -10 | -1
CCOc1ccc(S(=O)(=O)N2CCCC(C)(C(=O)NCc3ccc(F)cc3)C2)cc1 (stereo unspecified) | -4 | -5
Nc1ccc(Oc2ccc3c(c2)C(=O)N(c2ccccc2C(F)(F)F)C3=O)cc1 | 41 | -6
CN(C)c1ccc(NC(=O)CN2CCC(c3nc(-c4ccccc4Cl)no3)CC2)cc1 | 66* | -2
Cc1ccc(S(=O)(=O)N2CCc3c(c(-c4nc(-c5ccccc5)no4)nn3C)C2)cc1C | -10 | -3
COc1ccccc1NC(=O)CN(C)S(=O)(=O)c1ccc2[nH]c3c(c2c1)CCCC3 | 46 | -1
CC1CCc2cc(F)cc3c(O)c(C(=O)NCCCN(C)C)c(=O)n1c23 (stereo unspecified) | 99* | -66
COc1ccccc1NC(=O)c1cc2c(n1C)CCN(Cc1ccc(F)cc1)C2 | 63* | -2
Cc1nnc2cc(N3CCN(Cc4ccc(C(F)(F)F)cc4)CC3)cnn12 | 67* | 4
O=C1C(=CC=Cc2ccco2)SC(=S)N1C1CCCCC1 | 78* | 18
Cn1c(=O)[nH]c(=O)c2c1nc(N1CCCC1)n2Cc1ccc(F)cc1 | -1 | -9
CN(C)CC(O)COc1ccc(C(C)(C)CC(C)(C)C)cc1 (stereo unspecified) | 99* | -2
CC1(C)CC(=O)C2=C(C1)NC1=C(C(=O)c3ccccc31)C2c1cc([N+](=O)[O-])ccc1O (stereo unspecified) | 63* | 4
c1nnc2n1CCN(CC1CCCCC1)C2 | 8 | -7
Cc1cc(-c2ccccc2)n(-c2cc(Nc3cccc(C(F)(F)F)c3)ncn2)n1 | 93* | -3
COc1ccc(C(=O)Nc2ccc(N3CCCC3)cc2)cc1 | 99* | 1
COc1ccc(C(=O)CC2(O)C(=O)Nc3ccccc32)cc1[N+](=O)[O-] (stereo unspecified) | -5 | -15
Cc1cc(C2C(C#N)=C(N)N(c3ccccc3C(F)(F)F)C3=C2C(=O)CCC3)c(C)s1 (stereo unspecified) | 39 | 0
CCn1cc2c3c(cccc31)CN(C(=O)Nc1ccccc1OC)CC2 | 29 | -1
O=C(Nc1ccc2c(c1)OCO2)N1CC2CCCN2c2ccccc21 (stereo unspecified) | 81* | -2
COc1ccc(N2C(=O)c3c(C)nc4ccccc4c3C2=O)cn1 | -2 | 3
Cn1nc(-c2nc(C3CC3)no2)c2c1CCN(C(=O)c1ccc(Cl)cc1)C2 | -8 | -2
CCC(=O)Nc1c2c(nn1-c1ccccc1C)CSC2 | 2 | 4
COc1ccc(-c2ccc[nH]2)cc1 | 62* | -31
CC(=Nc1cccc([N+](=O)[O-])c1)C1=C(O)c2ccccc2C1=O | -2 | -4
SMILES | mHTT-CaM PPI inh | Pf apPOL inh
COC(=O)c1c(NC(=O)c2ccnn2C)sc2c1CCC2 | -5 | -6
COc1cccc2cc(C(=O)N(CC3CCCO3)c3nc4c(F)cc(F)cc4s3)oc12 (stereo unspecified) | -8 | 1
CCCN1C(=O)/C(=C\c2nc3ccccc3c(=O)n2-c2ccccc2OC)c2ccccc21 | 56* | 1
COc1ccccc1Nc1nc(-c2ccccn2)cs1 | 97* | -7
COc1ccc(C(C)NC(=O)CN(c2ccc([N+](=O)[O-])cc2)S(=O)(=O)c2ccccc2)cc1 (stereo unspecified) | 13 | 1
O=C(c1cccs1)N1CCN(c2cc(N3CCCC3)c(F)cc2[N+](=O)[O-])CC1 | -2 | -2
COc1ccc(OC)c(NC(=O)c2c(NCc3ccncc3)sc3c2CCC3)c1 | 88* | -15
CC1(C)OC2OC(C(=O)Nc3ccccc3C(F)(F)F)C3OC(C)(C)OC3C2O1 (stereo unspecified) | -5 | 1
COCCCNC(=O)C1CCN(c2ncccc2-c2nc(-c3ccc(C)cc3)no2)CC1 | -7 | -3
Oc1ccc(N=Nc2ccccc2)c(O)c1 | x | 36
Cc1cccc(C2=NN(C(=O)CN3CCOCC3)C(c3ccc(Cl)cc3)C2)c1 (stereo unspecified) | 79* | -2
Cc1ccc(NC(=O)CN2CCC3(CC2)N=C(c2ccccc2)C(=O)N3)cc1F | 55* | -3
CC1=C(C)C(=NS(=O)(=O)c2ccccc2)C=CC1=O | 37 | 1
COc1cc2c(cc1OC)C(COc1ccc(F)cc1)N(C(=O)C1CC1)CC2 (stereo unspecified) | 27 | -7
CN1CCN(C(=N)C(C#N)=Cc2[nH]c3ccccc3c2O)CC1 | 24 | 1
Cc1nc(NC(=O)C2CCN(c3cc(-n4ccnc4)ncn3)CC2)sc1C(=O)N(C)C | 7 | 3
OC(COc1ccc(C23CC4CC(CC(C4)C2)C3)cc1)CN1CCOCC1 (stereo unspecified) | 6 | 4
